LYPLA1 counter – LYPLA1 (human) inhibition in PME1 counter-screen; recombinant LYPLA1, FP-Rh probe fluorescence polarization; O75608; 0.16% of 320,000 active; AID 2174; inhibition, % at 5.9 µM;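 active = inhibition above the mean of all tested compounds plus 3 SD, set per campaign, cut at about 14% in these data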;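 note: inhibitors block serine hydrolase probe labeling of LYPLA1 so polarization falls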
Target sequence (O75608 whole entry, looked up): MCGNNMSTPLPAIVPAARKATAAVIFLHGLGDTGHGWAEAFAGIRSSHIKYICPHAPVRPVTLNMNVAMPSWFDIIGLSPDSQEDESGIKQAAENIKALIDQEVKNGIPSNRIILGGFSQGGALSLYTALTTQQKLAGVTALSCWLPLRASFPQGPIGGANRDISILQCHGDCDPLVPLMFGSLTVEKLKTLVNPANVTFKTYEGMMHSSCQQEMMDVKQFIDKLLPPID
PME-1 primary – blocks human protein phosphatase methylesterase 1; inhibition, % at 5.9 µM; Q9Y570; recombinant PME-1, FP-Rh probe fluorescence polarization; 0.53% of 320,000 active;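 active = inhibition above the campaign mean of all compounds plus 3 SD, cut at about 26% in these data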;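 note: competitive labeling of PME-1 active site by serine hydrolase directed probe; inhibitors block probe labeling so polarization falls and inhibition rises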
Target sequence (Q9Y570 whole entry, looked up): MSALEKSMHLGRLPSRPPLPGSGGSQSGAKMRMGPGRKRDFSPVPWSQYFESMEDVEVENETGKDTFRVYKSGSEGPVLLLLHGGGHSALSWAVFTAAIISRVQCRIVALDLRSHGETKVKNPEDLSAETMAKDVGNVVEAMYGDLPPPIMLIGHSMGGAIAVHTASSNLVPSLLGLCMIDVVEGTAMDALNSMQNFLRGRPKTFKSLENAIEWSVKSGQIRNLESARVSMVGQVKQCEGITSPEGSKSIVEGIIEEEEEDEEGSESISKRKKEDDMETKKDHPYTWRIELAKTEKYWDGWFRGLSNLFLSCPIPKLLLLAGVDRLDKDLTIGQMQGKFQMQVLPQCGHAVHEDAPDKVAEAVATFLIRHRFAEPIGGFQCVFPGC
PAD4 inh – inhibitors of human PAD4; inhibition, % at 6.36 µM; AID 485272; Q9UM07; 0.41% of 330,000 active; recombinant PAD4, RCA probe fluorescence polarization;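 active = percent inhibition above a cutoff equal to the mean of all tested compounds plus 3 SD, cut at about 15% in these data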
Fam108B counter – counter-screen for RBBP9 inhibitors: inhibitors of mouse Fam108B; recombinant Fam108B, FP-Rh probe fluorescence polarization; inhibition, % at 9.51 µM; 0.33% of 300,000 active;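 active = inhibition above the screen mean inhibition plus 3 SD, computed separately per campaign, cut at about 18% in these data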;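 note: inhibitors lower polarization as less probe binds the enzyme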
LYPLA2 inh – counter-screen for PME1 inhibitors: inhibitors of human LYPLA2; O95372; recombinant LYPLA2, FP-Rh probe fluorescence polarization; inhibition, % at 5.9 µM; 0.38% of 320,000 active;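 active = inhibition above the screen-wide mean plus 3 SD, limit set per campaign, cut at about 26% in these data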
GSTO1 inh – counter-screen for RBBP9 inhibitors: inhibitors of human GSTO1; P78417; recombinant GSTO1, activity-based probe fluorescence polarization; inhibition, % at 5.96 µM; 1.1% of 300,000 active;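 active = inhibition above the campaign mean inhibition plus 3 SD, cut at about 35% in these data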
Fam108b inh conf – confirmation of mouse Fam108b serine hydrolase inhibitors; shares compounds with Fam108B counter; recombinant Fam108b, FP-Rh probe fluorescence polarization; inhibition, % at 9.51 µM; 44% of 930 active; AID 1978;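 active = inhibition above a limit from the primary screen, the mean over all compounds plus 3 SD, cut at about 19% in these data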;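 note: inhibitors free the probe so polarization falls as inhibition rises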
Fam108b ABPP HTS – inhibits mouse Fam108b in gel-based ABPP | shares compounds with Fam108B counter | inhibition, % at 20 µM | recombinant Fam108b, fluorophosphonate probe | 44% of 260 active; in the data active = inhibition above about 40%
GSTO1 inh conf – GSTO1 (human) inhibition, confirmation. shares compounds with GSTO1 inh. recombinant GSTO1, probe fluorescence polarization. inhibition, % at 5.96 µM. 54% of 2,400 active;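 active = inhibition above the primary screen's cutoff, its mean inhibition plus 3 SD, cut at about 35% in these data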;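 note: loss of polarization as inhibitors block binding of rhodamine sulfonate ester activity probe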
Numbers stand for hits; – = inactive; · = not tested or not shown; + = active, no number. Shown are actives, neighbours in structure and some others; about 1.8% of the full set was active somewhere.

SMILES	LYPLA1 counter	PME-1 primary	PAD4 inh	Fam108B counter	LYPLA2 inh	GSTO1 inh	Fam108b inh conf	others
Cc1nnc(SCC(=O)c2ccc([N+](=O)[O-])cc2)s1	–	–	–	–	–	–	·
COc1cc(/C=N/NC(=O)c2ccc(CSc3nc4ccccc4[nH]3)cc2)ccc1O	–	–	–	24	–	–	–
CC1=NN(c2cccc(C(=O)O)c2)C(=O)/C1=C\C=C\c1ccco1	–	–	–	24.4	–	55.0	29.4	GSTO1 inh conf=–
Cc1c(C(C)(C)C)s/c(=N/S(=O)(=O)c2ccccc2)n1C	–	–	–	–	–	–	·
Cc1oc2c(c1C(=O)c1ccccc1)C(=O)C(=O)c1ccccc1-2	–	28.6	74.0	55.0	–	85.0	35.2	Fam108b ABPP HTS=–;GSTO1 inh conf=91.1
O=C(O)c1ccc2c(c1)C(=O)/C(=C\c1ccco1)C2=O	–	–	–	18	–	40	–	GSTO1 inh conf=50
Cc1cc(C(=O)O)ccc1N/C=C1\CCCC(C)C1=O (stereo not drawn)	–	–	–	–	–	–	·
O=C(O)C1Nc2ccc(Br)cc2C2C=CCC12 (stereo not drawn)	–	–	–	54.6	–	50.9	34.6	Fam108b ABPP HTS=40.0;GSTO1 inh conf=48.7
Cn1c2ccccc2c(=O)n2c(=O)c3ccccc3cc12	–	–	68.7	28.7	–	78.1	–	GSTO1 inh conf=–
O=C(O)CSc1nnc(-c2cccc(S(=O)(=O)N3CCOCC3)c2)n1-c1ccc(F)cc1	·	·	–	·	·	·	·
O=C(Nc1ccc(-c2csc(Nc3ccccc3)n2)cc1)c1ccccc1	–	–	–	–	–	–	·
CCOCCCN(C(=O)Cn1nnc(-c2ccc(C)o2)n1)C(C(=O)NC1CCCC1)c1ccco1 (stereo not drawn)	–	–	–	–	–	–	·
N#C/C(N=Nc1ccccc1O)=N\Nc1ccccc1O	–	32	–	39	–	87	40	Fam108b ABPP HTS=–;GSTO1 inh conf=68
O=C(Nc1cccc(C(F)(F)F)c1)c1ccc2nc(-c3ccco3)c(-c3ccco3)nc2c1	–	30	–	52	–	50	–	GSTO1 inh conf=–
CCCC[n+]1ccn(-c2nc3ccccc3nc2[N-]S(=O)(=O)c2ccccc2)c1	–	–	–	–	–	–	·
C=CCc1cccc([C@@H]2[C@@H](C)CC[C@H]3C(=O)N4[C@@H](c5cc(OC)c(OC)c(OC)c5)c5[nH]c6ccccc6c5C[C@H]4C(=O)N23)c1	–	–	–	–	–	–	·
CCOc1ccc(CC(=O)NCc2ccc3c(c2)cc(C)n3C)cc1	–	–	–	–	–	–	·
CCNC(=S)NNC(=O)c1cc(Br)cs1	–	–	–	–	–	–	·
O=C1CCCC2=C1C(c1ccco1)Nc1ccc3ccccc3c12 (stereo not drawn)	–	–	–	18.5	–	38.0	–	GSTO1 inh conf=–
CCOc1ccccc1C(=O)Nc1cccc(-c2nnc(-c3ccccc3)o2)c1	–	–	–	–	–	–	·
Cc1ccc(S(=O)(=O)N(C)/N=C/C=C/c2ccccc2)cc1	–	–	–	–	–	–	·
COc1ccc(OC)c(/C=N/NC(=O)c2ccc3nc[nH]c3c2)c1	–	–	–	–	–	–	·
Cc1noc(C)c1CSCC(=O)N(C)CC(=O)Nc1ccc(F)c(F)c1F	–	–	–	–	–	–	·
O=C(CN1C(=O)S/C(=C\c2ccccc2F)C1=O)Nc1ccccc1O	–	–	–	–	–	–	·
Cc1ccc(/C=C2\SC(=S)N(/N=C/c3cc([N+](=O)[O-])ccc3O)C2=O)o1	–	–	–	25	–	50	26	GSTO1 inh conf=43
SMILES	LYPLA1 counter	PME-1 primary	PAD4 inh	Fam108B counter	LYPLA2 inh	GSTO1 inh	Fam108b inh conf	others
Cc1cccc(C)c1NC(=O)CSc1nnc(-c2ccco2)c(-c2ccco2)n1	–	–	–	26.1	–	58.4	–	GSTO1 inh conf=39.6
Cc1ccc(Nc2nc(-c3sc(NC(=O)c4ccc([N+](=O)[O-])cc4)nc3C)cs2)cc1	–	–	–	22	–	–	–
COc1ccc(C(CCN(Cc2ccc(OC)c(OC)c2)C(C)=O)c2ccccc2)cc1 (stereo not drawn)	–	–	–	–	–	–	·
COCCn1c(N)c(C(=O)OCc2ccccc2)c2nc3ccccc3nc21	–	–	–	42.2	–	70.0	–	GSTO1 inh conf=57.6
Cc1cc(C(=O)OCC(=O)N2CCC(c3ccccc3)=N2)ccc1[N+](=O)[O-]	–	–	–	–	–	–	·
O=C(O)c1ccc(N2C(=O)CC(N3CCN(c4cccc(C(F)(F)F)c4)CC3)C2=O)cc1 (stereo not drawn)	–	–	–	–	–	–	·
CCOC(=O)c1ccc(CNCc2ccccc2)cc1	–	–	–	–	–	–	·
O=S(=O)(O)c1cccc2c(N=Nc3ccc(O)c4ncccc34)cccc12	–	–	–	50.1	–	65.4	44.6	Fam108b ABPP HTS=–;GSTO1 inh conf=63.3
CC(C)(c1cc(Br)c(O)c(Br)c1)c1cc(Br)c(O)c(Br)c1	–	–	–	·	–	·	·
CCCCCN(C(=O)CCC(=O)OCCOc1cccc(C)c1)c1c(N)n(CCCC)c(=O)[nH]c1=O	–	–	–	–	–	–	·
CCN(CC)C(=O)c1csc(Nc2ccc(C)cc2)n1	–	–	–	–	–	–	·
COc1cccc(C2C3=C(Nc4[nH]n(-c5ccccc5)c(=O)c42)c2ccccc2C3=O)c1 (stereo not drawn)	–	28	–	24	–	–	31
Cc1nn(CC(=O)NC2(C#N)CCCCC2)c(C)c1[N+](=O)[O-]	–	–	–	·	–	·	·
COCC(=O)N(Cc1nc2ccccc2c(=O)[nH]1)Cc1cccs1	–	–	–	–	–	–	·
Cc1c(O)ccc(/C(Cc2ccc3ccccc3n2)=N\O)c1O	–	50	–	25	–	–	29
CCn1nc([N+](=O)[O-])c(C(C#N)c2nc3cc(C(F)(F)F)ccc3s2)c(Cl)c1=O (stereo not drawn)	–	56.4	–	43.0	–	50.7	38.4	Fam108b ABPP HTS=65.0;GSTO1 inh conf=50.9
O=C(O)c1ccc2c(c1)[C@@H]1C=CC[C@@H]1[C@H](c1ccccn1)N2	–	–	–	38.7	–	50.5	+	Fam108b ABPP HTS=–;GSTO1 inh conf=–
O=S(=O)(c1ccc2nc(-c3ccco3)c(-c3ccco3)nc2c1)N1CCOCC1	–	–	–	19.5	–	48.3	–	GSTO1 inh conf=–
CN(C)Cc1ccc(CNC(=O)COc2ccc3ccccc3c2)cc1	–	–	–	–	–	–	·
CCN(CC)c1ccc2c(c1)CCCN2	–	–	–	–	–	42	·	GSTO1 inh conf=–
CNS(=O)(=O)c1ccc(C(=O)NCC(=O)NC(C)c2cccs2)cc1 (stereo not drawn)	–	–	–	·	–	·	·

Bioassay records: PubChem, The Scripps Research Institute Molecular Screening Center
